This passage reports PBM binding z-score results from the supplement of paper PMC6555819.

Assay in all cases: PBM binding z-score (relative to random genomic background probes); higher = stronger binding; sequences stand for … in GC…GCGATTGACAGCGTAGAATGAAGG
Experiment [1] relates to FXR:RXRa (NR concentration 270 nM, RXRa partner concentration 90 nM). In outline: (§1)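 Probes were double-stranded and carried 34-nt variable regions with direct-repeat seeds, single-nucleotide variants, half-site ablations and random human genomic background sequences, printed on custom Agilent 4×180K protein-binding microarrays. Arrays were incubated 1 h with ligand-free nuclear receptor dimers in PBS pH 7.4, 2% milk, 0.02% Triton X-100, 1 mM DTT, 0.2 mg/mL BSA and 0.4 mg/ml salmon testes DNA. Antibodies against each partner (one per run) detected binding, and scanned fluorescence was regression-normalized. Binding z-scores use the random background probes as reference.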

The test system of experiment [2] is LXRa:RXRa (NR concentration 270 nM, RXRa partner concentration 90 nM). In outline:
as §1

Experiment [3] has as its system LXRa homodimer (NR concentration 270 nM). In outline:
as §1

For experiment [4], the system named is LXRb:RXRa (NR concentration 270 nM, RXRa partner concentration 90 nM). In outline: as §1
The subject of experiment [5] is LXRb homodimer (NR concentration 270 nM). In outline: as §1
Experiment [6] concerns PPARa:RXRa (NR concentration 270 nM, RXRa partner concentration 90 nM). In outline: as §1
Experiment [7] relates to PPARg:RXRa (NR concentration 180 nM, RXRa partner concentration 90 nM). In outline: as §1
For experiment [8], the system named is PPARg:RXRa 270nM:90nM, anti-RXR (NR concentration 270 nM, RXRa partner concentration 90 nM). In outline: as §1
Experiment [9] has as its system PPARg:RXRa 30nM:10nM, anti-RXR (NR concentration 30 nM, RXRa partner concentration 10 nM). In outline:
as §1

For experiment [10], the system named is PPARg:RXRa 90nM:30nM, anti-RXR (NR concentration 90 nM, RXRa partner concentration 30 nM). In outline:
as §1

The subject of experiment [11] is PPARg:RXRa DBDmut IVT, anti-RXR (DBD mutation: RXRa K156A/R161A, NR concentration 270 nM, RXRa partner concentration 90 nM). In outline:
as §1

Experiment [12] relates to PPARg:RXRa IVT, anti-PPARg (NR concentration 270 nM, RXRa partner concentration 90 nM). In outline: as §1
In experiment [13] the test system is PPARg DBDmut:RXRa IVT, anti-PPARg (DBD mutation: PPARg1 K132A/R137A, NR concentration 270 nM, RXRa partner concentration 90 nM). In outline: as §1
For experiment [14], the system named is PPARg DBDmut IVT, anti-PPARg (DBD mutation: PPARg1 K132A/R137A, NR concentration 270 nM). In outline:
as §1

Experiment [15] concerns PPARg homodimer (NR concentration 180 nM). In outline:
as §1

Experiment [16] concerns PXR:RXRa (NR concentration 270 nM, RXRa partner concentration 90 nM). In outline:
as §1

Experiment [17] concerns PXR homodimer (NR concentration 270 nM). In outline: as §1
Experiment [18] concerns RARa:RXR (NR concentration 270 nM, RXRa partner concentration 90 nM). In outline: as §1
Experiment [19] has as its system RARa homodimer (NR concentration 270 nM). In outline: as §1
Experiment [20] relates to RARb:RXRa (NR concentration 270 nM, RXRa partner concentration 90 nM). In outline:
as §1

Take TAGCCTAGGTCATGCGGGCCGGTATAGTGTCGGC: the PBM binding z-score in [1] is 4.25; in experiment [2], 3.22; in experiment [3], 0.206; in experiment [4], 1.43; in [5], -0.202; in experiment [6] it was 3.19. Also, the PBM binding z-score in [7] was determined as 1.89; in experiment [8], 2.45; in [9] it was 0.149; in experiment [10] it was 1.79; in experiment [11] it was 1.61; in experiment [12], 2.8. Moreover, the PBM binding z-score was -0.135 in experiment [13]; -0.829 in experiment [14]; 1.05 in experiment [15]; 1.04 in experiment [16]; -0.496 in [17]; 2.14 in experiment [18]. Also, the figures for the PBM binding z-score in experiment [19] and in experiment [20] were -0.545 and 3.61, respectively.

Consider ATATGTAGGTTAGCTGGGGTCATCCAGACTAGGC, for which the PBM binding z-score was determined as 4.52 in experiment [1]; 5.5 in [2]; 2.24 in [3]; 4.39 in experiment [4]; 0.905 in [5]; 5.22 in [6]. Further, the PBM binding z-score was 5.73 in experiment [7]; 5.6 in experiment [8]; 2.9 in experiment [9]; 4.8 in [10]; 6.84 in experiment [11]; 6.06 in experiment [12]. Further, the PBM binding z-score in experiment [13] is 1.71; in [14], 0.818; in experiment [15], 2.58; in [16], 6.14; in [17], 1.99; in experiment [18] it was 5.79. In addition, the PBM binding z-score worked out at 1.43 in experiment [19] and 3.34 in [20].

With AATACAGGGTCATCGTAGGCCAGAGAACGCACAG, the PBM binding z-score was 7.44 in experiment [1]; 6.64 in [2]; 2.11 in [3]; 4.8 in [4]; 1.09 in experiment [5]; 6.16 in [6]. Besides, the PBM binding z-score is 7.11 in [7]; 6.17 in experiment [8]; 2.74 in experiment [9]; 5.08 in [10]; 3.24 in [11]; 4.03 in experiment [12]. Besides, the PBM binding z-score in experiment [13] amounted to 1.71; in experiment [14] it was 1.62; in experiment [15], 2.96; in experiment [16], 5.14; in [17] it was 0.451; in experiment [18], 5.41. Besides, the figures for the PBM binding z-score in [19] and in [20] were 1.51 and 4.56, respectively.

As to CACACTAGGTCACGAAAGGTCAAAGTCGAATGAC, the PBM binding z-score in experiment [1] turned out to be 7.55; in experiment [2] it was 8.25; in experiment [3], 9.12; in experiment [4], 7.76; in experiment [5], 3.53; in experiment [6], 6.67. The PBM binding z-score turned out to be 9.73 in experiment [7]; 8.2 in experiment [8]; 6.53 in experiment [9]; 8.24 in [10]; 7.74 in [11]; 8.37 in [12]. Besides, the PBM binding z-score in [13] amounted to 3.1; in experiment [14], 1.95; in experiment [15], 5.51; in [16], 7.26; in experiment [17], 2.87; in experiment [18], 7.78. The PBM binding z-score in [19] came to 2.46; in experiment [20], 5.97.

CCTTACGGGTCAAGGTTATAACACGGGTGGTACG: the PBM binding z-score in experiment [1] turned out to be 5.53; in experiment [2] it was 3.71; in experiment [3] it was 0.233; in experiment [4] it was 3.44; in [5] it was 0.254; in [6] it was 5.22. The PBM binding z-score turned out to be 4.63 in experiment [7]; 4.8 in experiment [8]; 2.22 in experiment [9]; 3.94 in experiment [10]; 2.12 in [11]; 3.6 in [12]. The PBM binding z-score was 0.305 in experiment [13]; -0.192 in [14]; 2.04 in experiment [15]; 3.52 in [16]; 0.548 in experiment [17]; 4.5 in experiment [18]. The PBM binding z-score in [19] worked out at 0.85; in [20], 4.24.

As for GATACAGGGTCAGCTAGAGGCCAGAGCATGGAAA, the PBM binding z-score in experiment [1] is 4.96; in experiment [2], 2.87; in experiment [3] it was -0.62; in experiment [4], 2.42; in experiment [5], -0.712; in experiment [6], 4.58. The PBM binding z-score in [7] was 3.81; in experiment [8], 3.58; in [9] it was 1.01; in [10], 2.09; in [11], 1.04; in experiment [12], 2.15. Besides, the PBM binding z-score in experiment [13] was 0.0195; in experiment [14], -0.294; in experiment [15], 1.76; in [16], 2.88; in experiment [17], -0.095; in experiment [18], 4.33. For the same sequence, the PBM binding z-score in [19] was -0.0795; in [20] it was 4.16.

As for CCTACTGGGCCAAGAAGGTCATTGATGCCGATAA, the PBM binding z-score was 1.94 in experiment [1]; 2.35 in experiment [2]; 0.897 in experiment [3]; 2.47 in experiment [4]; -0.675 in experiment [5]; 3.5 in [6]. For the same sequence, the PBM binding z-score in experiment [7] stood at 2.17; in experiment [8], 2.94; in experiment [9], 0.664; in [10], 1.87; in [11], 3.62; in [12], 3.76. The PBM binding z-score was -1.15 in experiment [13]; -1.07 in [14]; 1.85 in [15]; 3.13 in [16]; 1.54 in experiment [17]; 3.23 in experiment [18]. The PBM binding z-score in experiment [19] is 0.531; in experiment [20], 2.76.
